In PubChem BioAssay (EPA / NIEHS):
Activity calls are given as the source filed them. The calls were made as follows: active = hit-call score of the fitted dose curve at least 0.9, where 1 is the maximum; inactive = score below 0.9.

How the values were obtained:
[1] = target: Bile acid receptor (Homo sapiens) (UniProt Q96RI1); test: ATG_IR1_CIS: Attagene CIS-FACTORIAL HepG2 Assay for human Nuclear Receptor Subfamily 1 Group H Member 4 (NR1H4), IR1 submotif (AID 2282946); conditions: IR1 reporter transcription, actives raise or lower the signal
Outline: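 HepG2 cells transiently transfected with multiplexed cis-element reporter units read endogenous transcription factor activity. After 24 h compound exposure, reporter mRNA was quantified by RT-PCR, fluorescent labelling, HpaI digestion and capillary electrophoresis; bidirectional fitting versus DMSO baseline.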

[2] = ATG_ISRE_CIS: Attagene CIS-FACTORIAL HepG2 Assay for human Interferon Regulatory Factor 1 (IRF1) binding to an Interferon-Stimulated Response Element (ISRE) (AID 2282948); conditions: HepG2 ISRE cis-reporter (Attagene), mRNA transcription readout; actives raise or lower the signal
Outline: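 Read-out: fluorescent RT-PCR products resolved by capillary electrophoresis, reporting endogenous transcription factor activity via ISRE-driven reporter mRNA in transfected HepG2 cells dosed for 24 h; gain or loss fitted relative to DMSO.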

[3] = target: Hypoxia-inducible factor 1-alpha (Homo sapiens) (UniProt Q16665); test: ATG_HIF1a_CIS: Attagene CIS-FACTORIAL HepG2 Assay for human Hypoxia Inducible Factor 1 (HIF1A) (AID 2282951); conditions: HepG2 Attagene cis-factorial HIF1a reporter transcription; actives raise or lower the signal
Outline: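 HepG2 cells transiently transfected with multiple cis-regulated reporter transcription units measure endogenous transcription factor activity. After 24 h exposure, reporter mRNA is quantified by RT-PCR with 6-FAM labelling, HpaI digestion and capillary electrophoresis. Bidirectional fitting against DMSO.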

[4] = target: Hepatocyte nuclear factor 6 (Homo sapiens) (UniProt Q9UBC0); test: ATG_HNF6_CIS: Attagene CIS-FACTORIAL HepG2 Assay for human Hepatocyte Nuclear Factor 6 (HNF6) (AID 2282952); conditions: HepG2 Attagene cis-factorial HNF6 reporter transcription; actives raise or lower the signal
Outline: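 Readout: fluorescent reporter-transcript fragments resolved by capillary electrophoresis after RT-PCR, reflecting endogenous factor activity in transfected HepG2. Exposure 24 h. Gain or loss of signal fitted bidirectionally against DMSO.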

[5] = target: Heat shock factor protein 1 (Homo sapiens) (UniProt Q00613); test: ATG_HSE_CIS: Attagene CIS-FACTORIAL HepG2 Assay for human Heat Shock Transcription Factor 1 (HSE) (AID 2282953); conditions: HepG2 HSE cis-reporter, Attagene RNA transcription; actives raise or lower the signal
Outline: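 Using HepG2 with transfected cis-driven reporter constructs, compound effects on endogenous factor activity are scored as reporter mRNA change at 24 h. Detection: RT-PCR, HpaI digestion, capillary electrophoresis; bidirectional fitting to DMSO.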

[6] = ATG_MRE_CIS: Attagene CIS-FACTORIAL HepG2 Assay for human Metal Responsive Element (MRE) (AID 2282954); conditions: HepG2 MRE cis-reporter transcription, Attagene multiplex; actives raise or lower the signal
Outline: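 Multiplexed cis-reporter assay in human HepG2 liver cells, 24 h incubation with test chemical. Reporter transcripts measured by RT-PCR and capillary electrophoresis; values from bidirectional curve fitting versus DMSO.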

[7] = ATG_PBREM_CIS: Attagene CIS-FACTORIAL HepG2 Assay for human Phenobarbital-responsive Enhancer Module (PBREM) (AID 2282955); conditions: HepG2 PBREM cis-reporter, Attagene multiplexed transcription; actives raise or lower the signal
Outline: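 HepG2 cells transiently transfected with multiple cis-regulated reporter units measure endogenous transcription factor activity; 24 h compound exposure. Reporter mRNA quantified by RT-PCR, fluorescent labelling, HpaI digestion and capillary electrophoresis; bidirectional fit versus DMSO.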

[8] = ATG_M_32_CIS: Attagene CIS-FACTORIAL HepG2 Assay for M32 Transcription Factor (Internal Marker) (AID 2282949); conditions: HepG2 Attagene cis-factorial M32 reporter, mRNA; actives raise or lower the signal;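 also: background control marker of the multiplexed CIS panel rather than a real target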
Outline: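 Using DMSO as baseline, bidirectional curve fits were applied to reporter mRNA signals. These came from transiently transfected HepG2 cells exposed for 24 h, with RNA analysed by RT-PCR, FAM primer extension, HpaI digestion and CE.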

[9] = ATG_M_06_CIS: Attagene CIS-FACTORIAL HepG2 Assay for M06 Transcription Factor (Internal Marker) (AID 2282950); conditions: HepG2 Attagene CIS-FACTORIAL M06 internal marker reporter; actives raise or lower the signal
Outline: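 One of many multiplexed endpoints: HepG2 reporter mRNA after 24 h dosing, detected by RT-PCR and capillary electrophoresis fluorescence; gain or loss of signal analysed against DMSO.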

[10] = ATG_GRE_CIS: Attagene CIS-FACTORIAL HepG2 Assay for human Glucocorticoid Response Elements (GRE) (AID 2282947); conditions: HepG2 GRE cis-reporter, Attagene multiplex mRNA; actives raise or lower the signal
Outline: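 Multiplexed cis-reporter mRNA induction, HepG2, 24 h post-dose. RT-PCR, FAM-labelled, HpaI-digested amplicons by CE. Bidirectional fit vs DMSO.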

Measured: AC50

Chain of Hypoxia-inducible factor 1-alpha (Homo sapiens) (Q16665 whole entry, looked up): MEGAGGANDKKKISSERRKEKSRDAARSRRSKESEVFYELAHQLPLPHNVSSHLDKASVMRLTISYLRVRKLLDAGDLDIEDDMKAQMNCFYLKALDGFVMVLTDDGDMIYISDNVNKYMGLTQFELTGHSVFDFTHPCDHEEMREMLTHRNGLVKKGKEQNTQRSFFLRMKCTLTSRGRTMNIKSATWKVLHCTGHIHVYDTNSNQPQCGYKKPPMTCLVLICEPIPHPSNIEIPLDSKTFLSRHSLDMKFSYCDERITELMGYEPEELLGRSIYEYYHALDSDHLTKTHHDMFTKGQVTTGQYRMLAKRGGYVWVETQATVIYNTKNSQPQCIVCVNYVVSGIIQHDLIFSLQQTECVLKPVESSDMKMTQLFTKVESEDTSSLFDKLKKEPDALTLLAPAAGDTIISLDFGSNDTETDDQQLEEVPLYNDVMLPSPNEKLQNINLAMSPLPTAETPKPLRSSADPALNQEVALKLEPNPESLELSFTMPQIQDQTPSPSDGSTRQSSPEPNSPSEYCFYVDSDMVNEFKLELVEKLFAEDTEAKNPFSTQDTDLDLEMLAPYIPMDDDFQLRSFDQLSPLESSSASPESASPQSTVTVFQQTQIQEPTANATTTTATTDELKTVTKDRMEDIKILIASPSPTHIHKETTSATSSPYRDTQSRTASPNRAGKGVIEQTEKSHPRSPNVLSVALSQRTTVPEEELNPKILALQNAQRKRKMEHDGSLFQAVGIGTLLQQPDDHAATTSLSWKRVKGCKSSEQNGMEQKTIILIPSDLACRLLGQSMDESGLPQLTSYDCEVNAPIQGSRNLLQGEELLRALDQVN
Chain of Heat shock factor protein 1 (Homo sapiens) (Q00613 whole entry, looked up): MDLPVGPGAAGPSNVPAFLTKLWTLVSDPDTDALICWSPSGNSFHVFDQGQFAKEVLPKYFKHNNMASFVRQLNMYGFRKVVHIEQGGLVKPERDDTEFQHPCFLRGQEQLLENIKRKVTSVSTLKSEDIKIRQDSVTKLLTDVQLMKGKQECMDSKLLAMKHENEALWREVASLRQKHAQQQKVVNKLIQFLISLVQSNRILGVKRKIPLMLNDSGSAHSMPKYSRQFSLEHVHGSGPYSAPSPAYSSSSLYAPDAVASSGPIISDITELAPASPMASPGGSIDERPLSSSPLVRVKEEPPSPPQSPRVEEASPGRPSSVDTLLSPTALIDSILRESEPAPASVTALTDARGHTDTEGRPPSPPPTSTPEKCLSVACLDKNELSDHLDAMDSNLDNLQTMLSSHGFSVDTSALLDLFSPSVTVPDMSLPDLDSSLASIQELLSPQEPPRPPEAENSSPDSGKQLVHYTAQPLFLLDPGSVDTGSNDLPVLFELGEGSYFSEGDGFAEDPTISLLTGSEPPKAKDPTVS
Chain of Hepatocyte nuclear factor 6 (Homo sapiens) (Q9UBC0 whole entry, looked up, the tested form may be a part): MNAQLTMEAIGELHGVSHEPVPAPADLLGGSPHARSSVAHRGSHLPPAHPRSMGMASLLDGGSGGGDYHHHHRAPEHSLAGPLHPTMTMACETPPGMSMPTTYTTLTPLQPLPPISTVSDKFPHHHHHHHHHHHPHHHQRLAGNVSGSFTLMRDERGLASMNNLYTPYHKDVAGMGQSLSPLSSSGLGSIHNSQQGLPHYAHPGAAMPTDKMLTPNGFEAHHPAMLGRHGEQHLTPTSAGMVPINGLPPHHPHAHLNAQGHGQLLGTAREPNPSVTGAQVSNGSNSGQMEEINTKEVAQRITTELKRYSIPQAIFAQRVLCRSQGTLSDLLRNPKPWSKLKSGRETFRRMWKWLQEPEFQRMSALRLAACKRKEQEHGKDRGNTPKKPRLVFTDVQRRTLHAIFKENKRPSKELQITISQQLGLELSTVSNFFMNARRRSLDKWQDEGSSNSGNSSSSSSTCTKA
Chain of Bile acid receptor (Homo sapiens) (Q96RI1 whole entry, looked up): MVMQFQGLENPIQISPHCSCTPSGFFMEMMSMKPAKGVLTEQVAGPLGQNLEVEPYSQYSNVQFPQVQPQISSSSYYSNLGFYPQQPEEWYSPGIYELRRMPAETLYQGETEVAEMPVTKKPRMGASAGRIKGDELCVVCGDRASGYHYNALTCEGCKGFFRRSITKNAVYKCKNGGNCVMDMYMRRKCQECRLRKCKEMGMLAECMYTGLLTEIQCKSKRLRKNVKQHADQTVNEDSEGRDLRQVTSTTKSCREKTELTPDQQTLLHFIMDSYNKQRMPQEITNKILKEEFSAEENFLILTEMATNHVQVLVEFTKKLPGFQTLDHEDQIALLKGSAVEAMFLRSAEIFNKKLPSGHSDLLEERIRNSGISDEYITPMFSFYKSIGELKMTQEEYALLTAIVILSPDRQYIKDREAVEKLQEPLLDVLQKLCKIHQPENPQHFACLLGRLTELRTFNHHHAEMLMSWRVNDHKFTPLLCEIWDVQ

COc1ccc(OC)c(N=Nc2c(O)ccc3ccccc23)c1
not listed: [8] | [9] | [10]
inactive: all other assays above

O=c1c(O)c(-c2ccc(O)cc2)oc2cc(O)cc(O)c12
not listed: [3] | [6] | [10]
inactive: all other assays above

CCC1(c2ccccc2)C(=O)NCNC1=O
not listed: [3] | [10]
inactive: all other assays above

NCc1ccco1
not listed: [10]
inactive: all other assays above

O=C1OC(=O)c2c(Cl)c(Cl)c(Cl)c(Cl)c21
not listed: [6] | [9] | [10]
inactive: all other assays above

CC[N+](C)(CC)CC
not listed: [9] | [10]
inactive: all other assays above

CC(C)CCOC(=O)c1ccccc1
not listed: [10]
inactive: all other assays above

CCCCCCOC(=O)CCC
not listed: [10]
inactive: all other assays above

C=C(C)C(=O)OCCOC1CC2CC1C1C=CCC21 (centres undefined)
not listed: [10]
inactive: all other assays above

c1ccc2[nH]cnc2c1
not listed: [8] | [10]
inactive: all other assays above

CC(=O)c1ccccn1
not listed: [6] | [9] | [10]
inactive: all other assays above

CC(C)(C)c1ccc(C(=O)O)cc1
not listed: [7] | [9] | [10]
inactive: all other assays above

CN(C)CCOc1ccc(/C(=C(/CCCl)c2ccccc2)c2ccccc2)cc1
not listed: [10]
inactive: all other assays above

O=C1CCCC=CCCCCCCCCCC1
active: [2] 41.2 µM | [5] 63 µM
not listed: [10]
inactive: all other assays above

CC1CCC(C(C)C)C(O)C1 (centres undefined)
not listed: [5] | [10]
inactive: all other assays above

CCCCCCCCCCCC(=O)OC[C@@H](O)[C@H]1OC[C@H](O)[C@H]1O
not listed: [10]
inactive: all other assays above

O=C1OC(=O)c2c(Br)c(Br)c(Br)c(Br)c21
not listed: [1] | [7] | [9]
inactive: all other assays above

CC(O)C1CCCCC1 (centres undefined)
not listed: [1] | [6]
inactive: all other assays above

CN(C)C(=O)Nc1ccc(Oc2ccc(Cl)cc2)cc1
active: [5] 181 µM
not listed: [1]
inactive: all other assays above

CC(CN=Cc1ccccc1O)N=Cc1ccccc1O (centres undefined)
active: [3] 72.3 µM | [6] 26.8 µM
not listed: [1]
inactive: all other assays above

CC(C)OCCO
not listed: [1]
inactive: all other assays above

CCC(=O)O[C@@H]1C[C@H]2CC[C@]1(C)C2(C)C
not listed: [1] | [2] | [8]
inactive: all other assays above

CCC(=O)OCCOc1ccccc1
inactive: [2] | [8] | [9] | [3] | [4] | [5]

CCOc1ccc(N=Nc2ccc(C=Cc3ccc(N=Nc4ccc(OCC)cc4)cc3S(=O)(=O)O)c(S(=O)(=O)O)c2)cc1
not listed: [1]
inactive: all other assays above

COc1ccccc1N=Nc1c(S(=O)(=O)O)cc2cc(S(=O)(=O)O)cc(NC(C)=O)c2c1O
not listed: [1]
inactive: all other assays above

C=C(C#N)C(=O)OCC
active: [2] 169 µM | [5] 144 µM
not listed: [1] | [6]
inactive: all other assays above

OC[C@H]1O[C@@H](Oc2ccc(O)cc2)[C@H](O)[C@@H](O)[C@@H]1O
inactive: [2] | [8] | [9] | [3] | [4] | [5]

O=[N+]([O-])c1cccc(Cl)c1
not listed: [1] | [7] | [10]
inactive: all other assays above
